Bioassay records (PubChem BioAssay)
Compounds with a hit are over-represented: about 0.7% of the library has one in this group of screens.
FadD28 binding: blocks FadD28 binding to the bisubstrate probe; inhibition, % at 12.5 µM; AID 588549; hit rate 0.22% among 360,000; fluorescence polarization; in the data active means inhibition above about 8.5%, passing the limit was not always enough; inconclusive means no clear call, values can overlap the other calls
Mtb BioA inh: BioA (M. tuberculosis) enzyme inhibition; purified M. tuberculosis BioA enzyme, plate reader; inhibition, % at 9.99 µM; hit rate 0.096% among 360,000; in the data active means inhibition above about 40%; inconclusive means no clear call, values can overlap the other calls
DUSP3 inh: DUSP3 (human) phosphatase inhibition. P51452. recombinant VHR phosphatase, pNPP absorbance. inhibition, % at 13.3 µM. hit rate 0.52% among 290,000; in the data active means inhibition above about 50%
Target sequence (P51452 whole entry, looked up): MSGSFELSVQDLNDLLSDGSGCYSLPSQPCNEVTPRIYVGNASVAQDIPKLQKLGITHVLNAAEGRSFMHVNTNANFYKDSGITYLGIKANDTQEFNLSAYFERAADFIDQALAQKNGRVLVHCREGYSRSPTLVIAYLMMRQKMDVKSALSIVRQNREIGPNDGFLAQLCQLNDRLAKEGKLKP
3CLpro inhibitor: SARS-CoV 3CLpro protease inhibition; recombinant SARS-CoV 3CLpro, quenched FRET peptide cleavage; inhibition, % at 6 µM; hit rate 0.14% among 290,000; AID 1706; in the data active means inhibition above about 12%
Mtb hypoxia inh: inhibitors of hypoxia-regulated fluorescent reporter in Mycobacterium tuberculosis. M. tuberculosis hypoxia-regulated fluorescent reporter, fluorescence. fluorescence inhibition, % (concentration not given with the values). hit rate 0.1% among 300,000. AID 1159583; in the data active means fluorescence inhibition mostly above about 23%, no sharp cut-off; inactive means mostly below about 17%
Numbers without * were called inactive; u = inconclusive; x = no result shown.

SMILES	FadD28 binding	Mtb BioA inh	DUSP3 inh	3CLpro inhibitor	Mtb hypoxia inh
CC(C)CC(NC(=O)c1nc[nH]c1C(=O)NCC(=O)OCc1ccccc1)C(=O)OC(C)(C)C (centres undefined)	x	x	x	x	-2
COc1cccc(C2=NOC(C(=O)N3CCc4ccccc4C3)C2)c1 (centres undefined)	0	1	55*	-2	x
COC(=O)[C@]1(CC(C)C)NC(c2ccc(-c3ccccc3)cc2)C2C(=O)N(C)C(=O)C21 (some centres undefined)	x	x	x	x	5
O=[N+]([O-])c1cc(S(=O)(=O)Nc2ccccc2)ccc1NCc1ccccc1	-1	-2	26	2	-8
COc1ccc(NC(=O)CON=CC(=O)Nc2ccc(C)cc2)c(OC)c1	-4	-1	x	x	26*
COc1ccc(-c2nnc(SCc3nc4ccccc4s3)n2C(C)C)cc1	-3	7	-16	2	45*
C#CCOCCOCCOCCNc1nc(N2CCN(C(=O)C(C)n3cc(CCC(=O)O)nn3)CC2)nc(N2CCN(C(=O)C(Cc3ccc(O)cc3)n3cc(CCO)nn3)CC2)n1 (centres undefined)	x	x	x	x	-2
Cc1ccc(N2C(=O)c3ccccc3C2=O)cc1	-2	-1	12	3	11
CCn1ncc(CN2CCC(Oc3ccc(C(=O)N4CCCC4)cc3)CC2)c1C	-2	0	8	1	8
CCOC(=O)C1C2COc3ccc(Br)cc3C2N2C(=O)CN(Cc3ccc(F)cc3)C(=O)[C@@]12C (some centres undefined)	x	x	x	x	4
O=C(O)Cn1c(-c2ccccc2)nc2ccccc21	0	7	51*	0	x
CN(C)C(CO)c1nnc(C(Cc2ccc(O)cc2)NC(=O)C2CCNCC2)o1 (centres undefined)	x	x	x	x	4
CCC1CCCCN1Cc1c(O)ccc2c(=O)c(-c3ccccc3OC)coc12 (centres undefined)	-1	0	x	x	8
COC(=O)CCC(=O)NC1CC(C)(C)Cc2c1cnn2-c1ccccc1 (centres undefined)	-3	2	57*	-5	1
C=CCn1c(CCNC(=O)c2ccccc2F)nnc1SCc1nc2ccccc2c(=O)[nH]1	-1	-4	26	-2	-5
C=CCOc1ccc(/C=C2\SC(=S)N(NS(=O)(=O)c3ccccc3)C2=O)cc1	12*	x	20	7	9
COC(=O)c1ccc(OCC2NCCc3cc(OC)c(OC)cc32)cc1 (centres undefined)	0	-6	56*	1	2
O=C(Cn1c(=O)oc2cc(S(=O)(=O)N3CCCC3)ccc21)Nc1cccc(C(F)(F)F)c1	11*	2	-5	-2	11
O=c1c(Cc2ccc(Cl)cc2)c(O)ccn1Cc1ccncc1	-1	x	22	1	-1
CCSc1ccc(C2C3C(=O)N(C)C(=O)C3[C@]3(C(=O)OC)CCCCN23)cc1OC (some centres undefined)	x	x	x	x	1
Cc1noc(C)c1S(=O)(=O)N(C)CC1Oc2c(NC(=O)NC(C)C)cccc2C(=O)N(C(C)CO)CC1C (centres undefined)	x	x	x	x	6
N=c1n(Cc2ccccc2)c2ccccc2n1CC(O)c1ccco1 (centres undefined)	13*	-11	44	-4	-2
Cc1ccc(S(=O)(=O)NCC(c2cccnc2)N2CCN(Cc3ccccc3)CC2)cc1 (centres undefined)	-3	0	-13	-1	-5
CCOc1ccc(C(c2nnnn2C(C)(C)C)N2CCN(C(=O)c3ccco3)CC2)cc1 (centres undefined)	1	2	59*	1	9
CCN1/C(=C/C=C/c2oc3ccc(-c4ccccc4)cc3[n+]2CC)Oc2ccc(-c3ccccc3)cc21	95*	-201	6	-165	-194
SMILES	FadD28 binding	Mtb BioA inh	DUSP3 inh	3CLpro inhibitor	Mtb hypoxia inh
Cc1[nH]n(-c2ccc([N+](=O)[O-])cc2)c(=O)c1C=NCCc1c[nH]c2ccccc12	-1	1	55*	0	1
O=C1CCCC=CCC(CC(=O)N(CCO)Cc2ccccc2)C(=O)NC(Cc2ccccc2)CO1 (centres undefined)	x	x	x	x	12
CC(=O)Nc1ccc(SCC(C)CN2CCC(O)CCC2=O)cc1 (centres undefined)	x	x	x	x	13
CCOC(=O)C1=C(C)N=c2sc(=Cc3cccc([N+](=O)[O-])c3O)c(=O)n2C1c1ccc(OC)cc1OC (centres undefined)	x	x	x	x	41*
COc1ccc(NC(=O)C(C)N=C2NS(=O)(=O)c3ccccc32)cc1S(N)(=O)=O (centres undefined)	-4	1	x	x	26*
N#Cc1ccc(C23CC4(C2)C(CN(Cc2ccc(C(F)(F)F)cc2)C4c2ccccc2)C3c2ccc(Cl)nc2)cc1 (centres undefined)	x	x	x	x	-3
C#CCNC(=O)C=Cc1ccc(OC)cc1	x	x	x	x	11
CC1=C(C#N)C(c2ccc(O)cc2)C2=C(CCCC2=O)N1 (centres undefined)	1	8	11	3	5
COC(=O)COc1ccc(Cl)cc1C1Nc2ccccc2C(=O)N1c1ccc(OC)cc1 (centres undefined)	23*	2	20	-2	-5
C/C=C/c1ccc2c(c1)O[C@H](CN(C)C(=O)Nc1ccc(F)cc1)[C@H](C)CN([C@H](C)CO)S2(=O)=O	x	1	x	x	x
CCN1CCN(C(CNS(=O)(=O)c2ccc(C)cc2)c2cccnc2)CC1 (centres undefined)	-3	-1	51*	2	0
